Screening results from PubChem BioAssay.
Shiga toxin inh: inhibitors of Shiga toxin in Vero cells. Vero cells, Shiga toxin protein synthesis inhibition reporter. inhibition, % at 38.7 µM. 9.2% of 290,000 active. AID 2315; in the data active = inhibition mostly above about 28%, no sharp cut-off; inactive = mostly below about 43%
FMDV antiviral: foot and mouth disease virus antiviral activity; Potency, µM (top dose mostly 57.9 µM), actives largely listed as inhibitors; 1.2% of 410,000 active; FMDV antiviral cell-based qHTS; AID 1159524; calls by dose curve; tested in HEK293T cells; also: read-out not given here; nearly all actives have a fitted effect of over 45% in size
Lassa entry inh: Lassa virus entry inhibition; AID 540256; 1.2% of 300,000 active; Potency, µM (highest dose often 37.9 µM), usual class: inhibitors; Lassa virus pseudotype entry inhibition, cell reporter; calls by dose curve; tested in HEK293 cells; also: nearly all actives have a fitted effect of over 50% in size
Marburg entry inh: blocks Marburg virus binding to or entry into cells | 1.8% of 300,000 active | Potency, µM (series often up to 37.8 µM), hits mostly inhibitors | Marburg virus pseudotyped entry inhibition, cell reporter | AID 540276; calls by dose curve; tested in HEK293 cells
HCV inhibitor: HCV inhibition; Potency, µM (doses to about 41.8 µM), actives largely listed as inhibitors; Huh7.5.1 HCVcc-Cre infection, luciferase reporter, 44 h; 3.4% of 340,000 active; AID 651820; active = well fitted inhibition curve with a large enough effect; inconclusive = small, poorly fitted or top-dose-only effect, or another doubt; inactive = no such curve, though single readings can be large or run the other way
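Infectious HCV cell culture screen: compound-treated cells (1,000/well, pre-plated 4 h) are infected with HCVcc-Cre at roughly 0.5 moi and grown 44 h. Infection is quantified by luciferase signal after 15 min substrate incubation at room temperature.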
Cycloheximide cs: counter-screen hit for Shiga toxin inhibitors, cycloheximide; cell reporter, cycloheximide protein synthesis inhibition counterscreen; max response, %; 12% of 300,000 active; AID 2314; in the data active = max response mostly above about 13%, no sharp cut-off; inactive = mostly below about 14%; also: read at 38.3 µM for the half of the compounds with a filed dose
A number is an active result; 0 = inactive; ? = inconclusive; - = no result given; [ ] = another dose, or the depositor's remark. Compounds with a hit are over-represented: about 13% of the library has one in this group of screens.

SMILES	Shiga toxin inh	FMDV antiviral	Lassa entry inh	Marburg entry inh	HCV inhibitor	Cycloheximide cs
O=C(NCCNC(=O)c1cnccn1)c1ccc(Cl)cc1	0	0	0	0	0	0
COc1ccc(-n2nnnc2SCC(=O)NC2CC2)cc1	-	0	-	-	0	-
N#CC(c1cccc(Cl)c1)c1ccc2c(C(F)(F)F)cc(C(F)(F)F)nc2n1 (stereo not drawn)	0	5µM	2.2µM	?	2.8µM	0
COc1cc2c(cc1OC)n(CC(=O)c1cccc(Cl)c1)c(=O)n1nc(CCn3nc(C)cc3C)nc21	-	0	?	-	-	-
CC(=O)c1c(C)[nH]c(C(=O)CSc2nnc3ccccn23)c1C	0	0	?	?	0	0
COc1ccc(OC)c(C(=O)c2ccc(C(=O)c3cc(OC)ccc3OC)cc2)c1	0	-	?	0	?	0
Cc1[nH]c2ccccc2c1C(=O)COC(=O)c1cccc(S(=O)(=O)N2CCCCC2)c1	0	0	?	?	?	0
CCOc1ccc(-c2nonc2NC(=O)COc2ccc(C)c(C)c2)cc1OCC	-	0	0	0	-	-
CCOC(=O)C(/C=C(\C#N)C(=O)OCC)=C(/N)N1CCN(c2ccc(Cl)cc2)CC1	0	0	0	0	?	0
O=C1NC[C@@H](Cc2cccc3ccccc23)N(CC2CCCCC2)C1=O	0	0	-	-	0	0
COc1ccc(Nc2oc(COc3ccc(OC)cc3)nc2C#N)cc1	0	0	?	6.5µM	?	0
CCOC(=O)N1CCN(Cc2nc(-c3cccs3)no2)CC1	81	0	-	-	0	30
CN(C)c1ccc(-c2ccc([C@H]3[C@@H]4C=CCC[C@@]4(C)C(=O)N3Cc3ccccc3)c(F)c2)cc1	0	?	-	-	0	0
Cc1c(N/N=C(\C#N)C(=O)c2ccc(Cl)cc2)c(=O)n(-c2ccccc2)n1C	0	0	?	4.1µM	?	0
CC(C)N(C(=S)Nc1cccc(C(F)(F)F)c1)C(C)c1ccccn1 (stereo not drawn)	0	?	?	?	0	0
O=C(c1ccc(Cl)cc1)C1CCN(C(=O)c2ccccc2)CC1	0	0	-	-	0	0
CC(C)c1ccc(NC(=S)Nc2ccc3[nH]c(=O)[nH]c3c2)cc1	24	0	-	-	0	0
CC1CCN(CC(=O)c2cccs2)CC1	36.7	0	0	0	0	13.3
O=C(CCc1nnc(-c2ccccc2)o1)NCc1c(F)cccc1F	0	0	0	?	0	0
CC(C)C(=O)Nc1cc(S(=O)(=O)Nc2cccc(Cl)c2)ccc1Cl	0	0	-	-	0	0
CC(=O)c1c(C)[nH]c(C(=O)CSc2nnc(-c3ccccc3)o2)c1C	0	?	?	?	8.9µM	0
O=C(Nc1ccc(-c2nc3c(ccc4ccccc43)o2)cc1)c1ccco1	0	0	?	?	0	26.1
O=C(CN1CCc2ccccc2C1)c1cccs1	81.6	0	0	?	0	48.7
CCOC(=O)c1cc2cc(OC)ccc2nc1C	88.4	0	0	0	?	16.5
O=C1NN(c2ccc(F)c(Cl)c2)C(=O)/C1=C\c1cccc(OC(=O)c2cccs2)c1	0	28µM	0	0	0	0
SMILES	Shiga toxin inh	FMDV antiviral	Lassa entry inh	Marburg entry inh	HCV inhibitor	Cycloheximide cs
Cc1nc2ccc(NC(=O)c3cncc(Br)c3)cc2s1	101.7	0	-	-	?	31.7
COCCn1c(SCc2cc(=O)n3cc(C)ccc3n2)nc2ccccc2c1=O	0	-	-	-	-	0
CCc1nc2ccc(C)cc2c(C(=O)Oc2cccc3cccnc23)c1C	0	0	0	0	?	0
O=C(/C=C/c1ccccc1Cl)NCc1ccccc1	51.4	0	0	0	?	29.0
CCc1ccc[n+](-c2[nH]c(=O)sc2/C=N/N=C(\N)[O-])c1	0	0	0	0	0	0
Cc1cccc(-n2ncc3c(NCc4cccnc4)ncnc32)c1	76.6	0	-	-	0	46.5
C=C1CCN(c2ccc(C(=O)NCCC)cc2[N+](=O)[O-])CC1	-	0	-	-	10µM	-
O=C(NCCCN1CCCCC1)c1ccc2c(=O)n(CCc3ccccc3)c(=O)[nH]c2c1	0	0	0	?	6.31µM	0
Cc1nnc(NS(=O)(=O)c2ccc(N=Nc3ccc(N)nc3N)cc2)s1	-	0	0	0	0	-
CC1=C(C(=O)OC(C)C)C(c2ccc(C)o2)NC(=O)N1 (stereo not drawn)	0	0	0	0	0	0
CSc1ccccc1C(=O)Nc1ccc(C)cc1C	0	0	0	0	0	0
Cc1cc(N(CC(=O)NC2CC2)S(C)(=O)=O)ccc1Br	0	0	0	?	0	0
COc1ccc2nc3sc(C(=O)N4CCN(C)CC4)cc3cc2c1	0	0	0	?	0	15
CCOC(=O)C1CCN(C(=O)c2cccnc2Oc2ccccc2)CC1	0	0	0	?	0	0
CCCOc1cccc(/C=N/NC(=O)c2csc(C)c2C)c1	0	0	0	0	?	0
Cc1ccccc1OCc1nnc(SCC(=O)Nc2ccc3c(c2)oc2ccccc23)n1C	0	0	0	0	?	0
CCOc1ccc(NC(=S)c2ccc3ccccc3n2)cc1	37.7	0	-	-	0	23.8
CCCCCC1CCC(C(=O)N2CCOCC2)CC1 (stereo not drawn)	0	0	0	0	0	0
Cc1ccc(NC(=O)c2cc(C)nc3ccccc23)c(Br)c1	-	?	0	0	0	0
C=CCn1c(C)cc(C(=O)Cn2ncc(Cl)c(Cl)c2=O)c1C	73	?	?	?	13µM	42
Cc1cc2c(c(-c3cnccn3)c1)OC(CNC(=O)c1ccc(-n3nc(C)cc3C)cc1)C2 (stereo not drawn)	-	0	-	-	-	-
Cc1nc2ccc(NC(=O)c3ccccc3)cc2s1	108.4	0	0	0	0	29.5
Cc1nc2ccc(NC(=O)c3cccc(S(=O)(=O)N(C)c4ccccc4)c3)cc2s1	0	25.1µM	?	17.8µM	10µM	0
Nc1nnc(CC(=O)N/N=C/c2ccc(-c3ccccc3)o2)s1	0	0	-	-	0	0
CC1CC(C)CN(Cc2nc(N)nc(Nc3ccc4ccccc4c3)n2)C1 (stereo not drawn)	0	0	?	?	13µM	0
O=C(Nc1nc(-c2ccc(Cl)cc2)cs1)C1CCCO1 (stereo not drawn)	90.8	0	0	0	0	36.1
CN1/C(=C\C(=S)NC(=O)c2ccccc2Cl)C(C)(C)c2ccccc21	0	0	0	?	?	0
O=C(COc1ccccc1Cl)NC(=S)Nc1cccc(NC(=O)c2ccccc2Cl)c1	0	-	?	0	0	0
